# Results from the supplement of paper PMC6555819.
# How the values were obtained:
# Experiment in all cases: PBM binding z-score (relative to random genomic background probes); higher = stronger binding; sequences stand for … in GC…GCGATTGACAGCGTAGAATGAAGG
# [1] = test system: RARb homodimer (NR concentration 270 nM)
# Method in brief: (§1)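 Antibodies against each partner of ligand-free nuclear receptor dimers (one per run) detected binding on custom Agilent 4×180K protein-binding microarrays after 1 h incubation. The double-stranded probes had 34-nt variable regions carrying direct-repeat seeds, single-nucleotide variants, half-site ablations and random human genomic background sequences. Binding z-scores, from regression-normalized fluorescence, use the random background probes as reference.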
# [2] = test system: RARg:RXRa (NR concentration 270 nM, RXRa partner concentration 90 nM)
# Method in brief: as §1
# [3] = test system: RARg homodimer (NR concentration 270 nM)
# Method in brief: as §1
# [4] = test system: RXRa DBDmut IVT, anti-RXR (DBD mutation: RXRa K156A/R161A, NR concentration 90 nM)
# Method in brief: as §1
# [5] = test system: RXRa homodimer (NR concentration 180 nM)
# Method in brief: as §1
# [6] = test system: THRa:RXRa (NR concentration 90 nM, RXRa partner concentration 90 nM)
# Method in brief: as §1
# [7] = test system: THRa homodimer (NR concentration 90 nM)
# Method in brief: as §1
# [8] = test system: VDR homodimer (NR concentration 270 nM)
# Method in brief: as §1
Sequence,PBM binding z-score [1],PBM binding z-score [2],PBM binding z-score [3],PBM binding z-score [4],PBM binding z-score [5],PBM binding z-score [6],PBM binding z-score [7],PBM binding z-score [8]
TCAGATAGGTAAACAGGTGAAAGTCCGTAAGTTA,0.841,0.678,0.219,1.48,1.01,0.664,0.307,0.407
TCTTGTACATCAAAGGTTAAGAAAGCCGAAGCCT,1.84,1.84,1.06,1.09,2.7,1.48,-0.039,0.246
CCTAGCAGGCCAGGGTCACACAAGCATTTCGCTT,2.98,3.72,2.62,0.238,4.27,3.45,1.54,1.18
AATACAGGGTCATCGTAGTCCAGAGTACGCACAG,3.56,5.76,4.86,3.42,6.39,4.18,1.83,4.22
CCTAGTTGGTCAGGAGGTCACTCACCGGATATGA,3.92,4.48,3.73,0.697,3.58,3.17,2.09,2.45
GCTAGGTGGTCAGTAAAAGGTCACACACCGGTCG,5.21,6.23,5.47,0.0546,5.57,3.55,1.73,2.03
TCTTGTAGATCAACAAGAGGTTAAGAAAGATCGA,0.756,1.56,0.53,-0.00375,1.4,1.22,-0.94,-0.26
CAAACTAGGTTACCGGAAGGTCAAAGTCCGCATG,4.55,6.15,4.19,0.838,4.64,3.68,1.66,2.56
TAGCCTAGGTCATGCGGGCCAGTTTAGTGTCGGC,3.03,3.96,4.73,0.93,3.2,3.02,1.07,0.95
CGTCAGAGTTCAAGGTAACGTAACAGAAAGCAGC,3.02,4.6,5.3,4.91,4.35,2.74,1.04,4.53
ATATGTAGGTTAAGGGTCATTCCGGTTGGTTCGC,3.85,4.63,3.26,2.44,5.95,3.49,1.62,4.26
CCTCGCAGGACAACAGGAGGTCAGAGCTGCCAGA,3.19,2.79,2.57,0.186,1.86,2.51,0.912,1.05
CAAACTAGGTCACAGAGTTCAAAGTCCGTGCGTA,4.74,6.06,6.71,4.25,5.69,4.03,1.96,9.52
TCTATTAGTTGAGTAGGGCAACCGAAACAGCGGA,0.153,0.16,0.294,0.368,0.116,-0.257,-0.445,-0.411
CAGCCTAAGTCAGGGCCAGTATAGGAGGAACGTT,0.00988,-0.148,-0.0459,-0.572,-0.223,-0.328,-0.317,-0.363
AATATTAGTTGACTTAGGGCAACCGATACGACGC,0.918,0.615,0.87,0.532,0.76,1.44,0.572,0.87
AATACAGTGTCATCGTAGGCCAGAGTACGCACAG,0.72,0.907,1.24,0.561,0.84,1.81,-0.754,0.395
ATCTCTCGGTAAAAGTTCAGTGAATCCCGAGGAT,2.43,1.76,2.03,0.823,0.954,0.761,0.0329,1.74
CCTTACGGGTCATTCCAGGTTATAGCATCGGAGT,3.03,4.52,4.25,2.86,5.2,5.12,0.692,2.59
GGAACGAGGGCAAAGTTGATAGTATCTGTCGACG,1.24,2.08,1.84,2.59,1.68,1.36,0.0529,1.64
ATCCCTAGGTAAAAGTTCAGTGAATCCCGAGGAT,2.41,1.53,1.73,0.406,1.39,1.13,0.117,1.71
ACATGTAGGTTATCGGGTCATTCAGTTTGCGCAT,3.23,3.35,2.41,1.87,3.6,3.32,3.05,4.06
TCTAGCAGGCCAGAGGGTCACTCGAGAGGTACGG,2.65,2.47,2.33,0.0685,2.58,1.37,-0.427,0.163
CCTCGGTGGACAGAAGGTCAGAGCTGTCCGCTTT,2.87,2.3,1.99,-0.526,1.84,1.89,-0.379,-0.538
CGGACTAGGTCATTGACAGGACAGTGAATAGTAA,2.48,4.64,4.39,2.41,2.38,2.85,0.733,1.23
CGAACGAGGGCATGAGATGATAGCAAATGCCGAT,0.674,1.28,1.64,1.82,0.882,0.979,-0.224,0.831
GATACAGGGTCAGCTAGTGGCCAGAGTATGGAAA,2.79,4.73,4.32,1.25,3.81,2.46,0.162,0.556
GCTAGTTGGTCAGTAAAAGGTCACACAACGGTCG,5.29,5.75,5.52,0.797,5.56,3.76,1.74,1.75
